The structures appear in SMILES notation. Compounds without any hit were thinned out: in the full panel of roughly 79,000, 15% have a hit. Unmarked numbers belong to inactive results. Calls of active or inactive are those of the source. No stated cut-off is given here; in the data, active means growth inhibition above about 70%; inactive means the rest.

Experiment [1] is described as follows: NCI Yeast Anticancer Drug Screen. Data for the rad50 strain (AID 155).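 Further: 0% = growth of vehicle-only cultures of the same strain.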 As to conditions: S. cerevisiae rad50 strain growth inhibition, hits give high values. Put shortly: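 Cells are treated with compound, grown, and their growth is then scored against vehicle-only cultures of the same repair-deficient yeast strain.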
A short description of experiment [2]: NCI Yeast Anticancer Drug Screen. Data for the mec2-1 strain (AID 157). The note with it: S. cerevisiae mec2-1 strain, hits give high values. Put shortly:
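Using mec2-1 yeast: add compound, measure growth, express inhibition versus vehicle-treated cultures.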

The nature of experiment [3]: NCI Yeast Anticancer Drug Screen. Data for the sgs1 mgt1 strain (AID 161).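 Further: 0% = growth of cultures given vehicle only.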 As to conditions: S. cerevisiae sgs1 mgt1 strain, hits give high values. Put shortly:
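Compounds are added to genetically altered yeast, and growth is compared with cultures given vehicle alone to give percent inhibition.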

The nature of experiment [4]: NCI Yeast Anticancer Drug Screen. Data for the cln2 rad14 strain (AID 165).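 Further: 0% = growth equal to vehicle treated cultures.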 The note with it: S. cerevisiae cln2 rad14 strain, hits give high values. In a few lines:
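Yeast strain cln2 rad14, bearing defects in cell cycle control and DNA repair, serves as the test system; values reflect growth inhibition compared with vehicle.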

A short description of experiment [5]: NCI Yeast Anticancer Drug Screen. Data for the bub3 strain (AID 167). As to conditions: S. cerevisiae bub3 mutant strain, hits give high values. In a few lines: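 Part of a panel of yeast mutants defective in DNA damage repair or cell cycle regulation. Each strain is grown with compound, and inhibition is calculated relative to solvent-treated cultures.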
Experiment [6] in a line: NCI Yeast Anticancer Drug Screen. Data for the mlh1 rad18 strain (AID 175). The note with it: S. cerevisiae mlh1 rad18 strain growth inhibition, hits give high values. In a few lines: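 Steps: expose repair-defective yeast to compound; measure growth; express inhibition against vehicle-treated controls.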
Setting [7] is: at 5.0 µM (retest, dose inferred, filed as 0.5).
The mark [8] stands for this setting: at 50.0 µM (retest, dose inferred, filed as 5.0).

In the case of `CCc1cccc(C(C)(C)C)c1NC(=S)N/C=C(\C#N)C(=O)c1ccc2ccccc2c1`, the growth inhibition is -5% in experiment [1] (setting [7]); 34% in experiment [1] (setting [8]); 67.4% in experiment [1] (at 50.0 µM); -26% in experiment [2] (setting [7]); 25% in experiment [2] (setting [8]); 35.5% in experiment [2] (at 50.0 µM). For the same molecule, the growth inhibition in experiment [3] (setting [7]) was -8%; in experiment [3] (setting [8]), 22%; in experiment [3] (at 50.0 µM), 70.7% (active); in experiment [4] (setting [7]) it was -18%; in experiment [4] (setting [8]) it was 8%; in experiment [4] (at 50.0 µM), 29.3%. Moreover, the growth inhibition in experiment [5] (setting [7]) was -17%; in experiment [5] (setting [8]) it was 18%; in experiment [5] (at 50.0 µM) it was 63.9%; in experiment [6] (setting [7]), -6%; in experiment [6] (setting [8]), 38%; in experiment [6] (at 50.0 µM), 65.2%.
Consider `COc1ccccc1C1C(Cl)C(=O)N1n1cnc2ccccc2c1=O` (stereo not given), for which the growth inhibition in experiment [1] (setting [7]) is -12%; in experiment [1] (setting [8]), -12%; in experiment [1] (at 50.0 µM), 83.9% (active); in experiment [2] (setting [7]), -29%; in experiment [2] (setting [8]), 7%; in experiment [2] (at 50.0 µM), 49.4%. The growth inhibition in experiment [3] (setting [7]) is -11%; in experiment [3] (setting [8]) it was 2%; in experiment [3] (at 50.0 µM), 84.5% (active); in experiment [4] (setting [7]), 15%; in experiment [4] (setting [8]), 16%; in experiment [4] (at 50.0 µM), 62.3%. The growth inhibition in experiment [5] (setting [7]) was 9%; in experiment [5] (setting [8]) it was 55%; in experiment [5] (at 50.0 µM), 83.2% (active); in experiment [6] (setting [7]), -5%; in experiment [6] (setting [8]), -3%; in experiment [6] (at 50.0 µM) it was 76.8% (active).
With `C/C=C\C(/C=C/C)(C(=O)OCCN(C)C)C(/C=C\C)(/C=C/C)C(=O)OCCN(C)C` (stereo not given), the growth inhibition in experiment [1] (setting [7]) is 5%; in experiment [1] (setting [8]), 97% (active); in experiment [1] (at 50.0 µM), 98% (active); in experiment [2] (setting [7]), 2%; in experiment [2] (setting [8]), 97% (active); in experiment [2] (at 50.0 µM) it was 96.8% (active). For the same molecule, the growth inhibition is 5% in experiment [3] (setting [7]); 96% (active) in experiment [3] (setting [8]); 95.8% (active) in experiment [3] (at 50.0 µM); 2% in experiment [4] (setting [7]); 97% (active) in experiment [4] (setting [8]); 96.5% (active) in experiment [4] (at 50.0 µM). Moreover, the growth inhibition in experiment [5] (setting [7]) was 2%; in experiment [5] (setting [8]), 95% (active); in experiment [5] (at 50.0 µM), 95.4% (active); in experiment [6] (setting [7]) it was 3%; in experiment [6] (setting [8]) it was 97% (active); in experiment [6] (at 50.0 µM) it was 97% (active).
For `CCCCCCCCCCCCCCNC(=O)CCC(NC(=O)c1ccc(N(C)Cc2cnc3nc(N)nc(N)c3n2)cc1)C(=O)NCCCCCCCCCCCCCC` (stereo not given), the growth inhibition in experiment [1] (setting [7]) was 28%; in experiment [1] (setting [8]), 94% (active); in experiment [1] (at 50.0 µM), 64.9%; in experiment [2] (setting [7]), 22%; in experiment [2] (setting [8]), 96% (active); in experiment [2] (at 50.0 µM), 84.7% (active). Moreover, the growth inhibition is 19% in experiment [3] (setting [7]); 93% (active) in experiment [3] (setting [8]); 86.3% (active) in experiment [3] (at 50.0 µM); 3% in experiment [4] (setting [7]); 77% (active) in experiment [4] (setting [8]); 45.1% in experiment [4] (at 50.0 µM). In addition, the growth inhibition was 24% in experiment [5] (setting [7]); 93% (active) in experiment [5] (setting [8]); 68.7% in experiment [5] (at 50.0 µM); 24% in experiment [6] (setting [7]); 91% (active) in experiment [6] (setting [8]); 20.8% in experiment [6] (at 50.0 µM).
In the case of `CC1=C(C(=O)Nc2cccc(Cl)c2)C(c2ccccc2F)C(C(=O)Nc2cccc(Cl)c2)=C(C)N1`, the growth inhibition was 44% in experiment [1] (setting [7]); 44% in experiment [1] (setting [8]); 71.3% (active) in experiment [1] (at 50.0 µM); 49% in experiment [2] (setting [7]); 49% in experiment [2] (setting [8]); 81.8% (active) in experiment [2] (at 50.0 µM). Further, the growth inhibition in experiment [3] (setting [7]) was 37%; in experiment [3] (setting [8]) it was 37%; in experiment [3] (at 50.0 µM), 86.2% (active); in experiment [4] (setting [7]), 36%; in experiment [4] (setting [8]), 36%; in experiment [4] (at 50.0 µM), 85.1% (active). Besides, the growth inhibition in experiment [5] (setting [7]) is 56%; in experiment [5] (setting [8]) it was 56%; in experiment [5] (at 50.0 µM) it was 86.8% (active); in experiment [6] (setting [7]), 62%; in experiment [6] (setting [8]), 62%; in experiment [6] (at 50.0 µM) it was 87.7% (active).
In the case of `ClCc1ccc(OCc2ccccc2)c(OCc2ccccc2)c1`, the growth inhibition in experiment [1] (setting [7]) was 4%; in experiment [1] (setting [8]), 51%; in experiment [1] (at 50.0 µM), 79% (active); in experiment [2] (setting [7]), 2%; in experiment [2] (setting [8]) it was 67%; in experiment [2] (at 50.0 µM), 62.3%. The growth inhibition in experiment [3] (setting [7]) was 4%; in experiment [3] (setting [8]) it was 87% (active); in experiment [3] (at 50.0 µM) it was 89.2% (active); in experiment [4] (setting [7]) it was 0%; in experiment [4] (setting [8]) it was 48%; in experiment [4] (at 50.0 µM), 82.3% (active). For the same molecule, the growth inhibition in experiment [5] (setting [7]) was 6%; in experiment [5] (setting [8]), 77% (active); in experiment [5] (at 50.0 µM), 87.2% (active); in experiment [6] (setting [7]), 17%; in experiment [6] (setting [8]) it was 87% (active); in experiment [6] (at 50.0 µM), 94.2% (active).
Take `O=C(O)c1ccccc1C(=O)c1ccc2c(c1)Cc1ccccc1-2`: the growth inhibition in experiment [1] (setting [7]) is -5%; in experiment [1] (setting [8]) it was 9%; in experiment [1] (at 50.0 µM) it was 68.6%; in experiment [2] (setting [7]) it was -3%; in experiment [2] (setting [8]), 4%; in experiment [2] (at 50.0 µM) it was 41.3%. In addition, the growth inhibition in experiment [3] (setting [7]) is -4%; in experiment [3] (setting [8]), 7%; in experiment [3] (at 50.0 µM) it was 44.9%; in experiment [4] (setting [7]), -28%; in experiment [4] (setting [8]), 31%; in experiment [4] (at 50.0 µM) it was 74.8% (active). Also, the growth inhibition in experiment [5] (setting [7]) was 4%; in experiment [5] (setting [8]), 5%; in experiment [5] (at 50.0 µM), 42.8%; in experiment [6] (setting [7]), 3%; in experiment [6] (setting [8]) it was 26%; in experiment [6] (at 50.0 µM), 76% (active).
As for `O=C1C(Sc2ccc3ccccc3c2)=C(Sc2ccc3ccccc3c2)C(=O)c2ccccc21`, the growth inhibition in experiment [1] (setting [7]) is 34%; in experiment [1] (setting [8]), 90% (active); in experiment [1] (at 50.0 µM) it was 94.2% (active); in experiment [2] (setting [7]), 21%; in experiment [2] (setting [8]) it was 94% (active); in experiment [2] (at 50.0 µM), 99% (active). The growth inhibition in experiment [3] (setting [7]) is 36%; in experiment [3] (setting [8]), 93% (active); in experiment [3] (at 50.0 µM) it was 98.9% (active); in experiment [4] (setting [7]) it was 7%; in experiment [4] (setting [8]), 89% (active); in experiment [4] (at 50.0 µM), 98.3% (active). The growth inhibition in experiment [5] (setting [7]) was 71% (active); in experiment [5] (setting [8]) it was 90% (active); in experiment [5] (at 50.0 µM) it was 98.9% (active); in experiment [6] (setting [7]), 16%; in experiment [6] (setting [8]), 89% (active); in experiment [6] (at 50.0 µM), 96.8% (active).
In the case of `O=C(CSCc1c(F)cccc1Cl)Nc1ccc(F)c(Cl)c1`, the growth inhibition was 51% in experiment [1] (setting [7]); 39% in experiment [1] (setting [8]); 88.3% (active) in experiment [1] (at 50.0 µM); 34% in experiment [2] (setting [7]); 38% in experiment [2] (setting [8]); 91.3% (active) in experiment [2] (at 50.0 µM). Moreover, the growth inhibition is 36% in experiment [3] (setting [7]); 50% in experiment [3] (setting [8]); 91.7% (active) in experiment [3] (at 50.0 µM); 33% in experiment [4] (setting [7]); 44% in experiment [4] (setting [8]); 90.1% (active) in experiment [4] (at 50.0 µM). The growth inhibition is 45% in experiment [5] (setting [7]); 76% (active) in experiment [5] (setting [8]); 91.5% (active) in experiment [5] (at 50.0 µM); 49% in experiment [6] (setting [7]); 53% in experiment [6] (setting [8]); 63.2% in experiment [6] (at 50.0 µM).
As to `COc1cccc2c1C(=O)c1c(O)c3c(c(O)c1C2=O)C[C@@](O)(C(O)CO)C[C@@H]3OC1CC(N(Cc2ccccc2)Cc2ccccc2)C(O)C(C)O1` (stereo not given in full), the growth inhibition in experiment [1] (setting [7]) was 45%; in experiment [1] (setting [8]) it was 98% (active); in experiment [1] (at 50.0 µM), 86.8% (active); in experiment [2] (setting [7]), 13%; in experiment [2] (setting [8]), 98% (active); in experiment [2] (at 50.0 µM), 85.8% (active). Moreover, the growth inhibition was 29% in experiment [3] (setting [7]); 98% (active) in experiment [3] (setting [8]); 65.6% in experiment [3] (at 50.0 µM); 18% in experiment [4] (setting [7]); 97% (active) in experiment [4] (setting [8]); 45.1% in experiment [4] (at 50.0 µM). The growth inhibition in experiment [5] (setting [7]) was 20%; in experiment [5] (setting [8]) it was 98% (active); in experiment [5] (at 50.0 µM) it was 62%; in experiment [6] (setting [7]), 50%; in experiment [6] (setting [8]) it was 97% (active); in experiment [6] (at 50.0 µM) it was 84% (active).
